Values without a mark were called inactive. Records with an inconclusive call do not appear. Where a call stands in place of a potency, no number is given. Calls of active or inactive are those of the source. Unless noted, the call rests on the fitted dose curve; in most records, active means well fitted curve in the direction sought with a large enough effect; inconclusive means small, poorly fitted or top-dose-only effect, or another doubt; inactive means no such curve, though single readings can be large; an effect the other way counts as inactive or inconclusive.
Assays:
[1] = target: Arylsulfatase A (Homo sapiens) (UniProt P15289); assay: qHTS screen for enhancers of Arylsulfatase A (ASA1): LOPAC Validation Assay (AID 720538)
Arylsulfatase A (Homo sapiens), sequence (P15289 whole entry, looked up): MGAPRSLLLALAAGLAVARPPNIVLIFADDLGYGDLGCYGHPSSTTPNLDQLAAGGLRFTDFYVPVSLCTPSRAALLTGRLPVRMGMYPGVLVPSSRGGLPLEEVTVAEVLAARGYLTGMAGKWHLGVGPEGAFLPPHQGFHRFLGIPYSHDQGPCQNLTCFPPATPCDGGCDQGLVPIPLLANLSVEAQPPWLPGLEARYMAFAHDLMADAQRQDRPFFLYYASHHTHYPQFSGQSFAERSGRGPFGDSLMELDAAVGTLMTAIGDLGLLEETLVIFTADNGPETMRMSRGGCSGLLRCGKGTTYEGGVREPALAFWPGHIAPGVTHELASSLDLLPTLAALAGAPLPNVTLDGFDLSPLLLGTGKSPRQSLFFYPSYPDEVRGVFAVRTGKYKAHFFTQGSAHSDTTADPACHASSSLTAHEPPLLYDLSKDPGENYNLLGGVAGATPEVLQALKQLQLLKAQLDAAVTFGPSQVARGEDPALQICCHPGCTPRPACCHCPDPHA
Procedure, shortened: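 Read-out: fluorescence at Ex=525/Em=598 nm after 1N NaOH final stop. Patient fibroblasts carrying ASA-I179S had 48h compound exposure, then 14h room-temperature pNCS hydrolysis (0.5mM final) in lysis buffer. Signal increase = enhanced activity.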

[2] = qHTS for compounds that reverse cellular toxicity of Amyloid beta (A-beta) peptide in yeast: LOPAC Validation Assay (AID 720559)
Procedure, shortened: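 OD600 growth readout after 48 hr at 30 C; A-beta-toxic yeast plus pinned compounds in medium. Normalization: DMSO = negative, equimolar FeCl3 + clioquinol = positive.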

[3] = qHTS for Activators of Parkin Expression: LOPAC Validation Assay (NLuc Reporter) (AID 720572)
Procedure, shortened: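 NLuc signal, read 10 min after reagent and following a prior FLuc read, is normalized to DMSO (0) and positive controls (100%). Cells: neuronal Parkin-promoter coincidence reporter line; compounds tested 7-point, 24 h, 37 C, 5% CO2.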

[4] = qHTS for Activators of Parkin Expression: LOPAC Validation Assay (FLuc Reporter) (AID 720573)
Procedure, shortened: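 FLuc luminescence read-out from a neuronal line expressing a Parkin-promoter-driven coincidence reporter. Cells treated 24 h at 37 C, 5% CO2 with compounds at 7 concentrations; signal increase normalized to DMSO and positive control.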

[5] = target: Hexokinase-4 (Homo sapiens) + Glucokinase regulatory protein (Homo sapiens) (UniProt P35557+Q14397); assay: qHTS assay for inhibitors of recombinant human GCK-GKRP interaction: Diaphorase-coupled assay (AID 743205)
Hexokinase-4 (Homo sapiens) + Glucokinase regulatory protein (Homo sapiens), sequence (P35557 whole entry, looked up): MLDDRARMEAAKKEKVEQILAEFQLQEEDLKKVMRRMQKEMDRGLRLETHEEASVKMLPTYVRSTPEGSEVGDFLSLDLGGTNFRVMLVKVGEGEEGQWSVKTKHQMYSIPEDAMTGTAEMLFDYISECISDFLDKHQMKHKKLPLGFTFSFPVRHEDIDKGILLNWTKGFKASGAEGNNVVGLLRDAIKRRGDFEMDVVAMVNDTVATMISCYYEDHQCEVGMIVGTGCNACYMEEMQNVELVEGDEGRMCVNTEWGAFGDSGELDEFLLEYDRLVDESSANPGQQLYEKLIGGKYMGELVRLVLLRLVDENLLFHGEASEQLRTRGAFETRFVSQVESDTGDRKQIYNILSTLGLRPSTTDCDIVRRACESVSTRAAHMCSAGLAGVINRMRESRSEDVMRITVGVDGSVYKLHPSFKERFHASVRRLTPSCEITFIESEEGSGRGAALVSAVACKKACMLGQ
Hexokinase-4 (Homo sapiens) + Glucokinase regulatory protein (Homo sapiens), sequence (Q14397 whole entry, looked up): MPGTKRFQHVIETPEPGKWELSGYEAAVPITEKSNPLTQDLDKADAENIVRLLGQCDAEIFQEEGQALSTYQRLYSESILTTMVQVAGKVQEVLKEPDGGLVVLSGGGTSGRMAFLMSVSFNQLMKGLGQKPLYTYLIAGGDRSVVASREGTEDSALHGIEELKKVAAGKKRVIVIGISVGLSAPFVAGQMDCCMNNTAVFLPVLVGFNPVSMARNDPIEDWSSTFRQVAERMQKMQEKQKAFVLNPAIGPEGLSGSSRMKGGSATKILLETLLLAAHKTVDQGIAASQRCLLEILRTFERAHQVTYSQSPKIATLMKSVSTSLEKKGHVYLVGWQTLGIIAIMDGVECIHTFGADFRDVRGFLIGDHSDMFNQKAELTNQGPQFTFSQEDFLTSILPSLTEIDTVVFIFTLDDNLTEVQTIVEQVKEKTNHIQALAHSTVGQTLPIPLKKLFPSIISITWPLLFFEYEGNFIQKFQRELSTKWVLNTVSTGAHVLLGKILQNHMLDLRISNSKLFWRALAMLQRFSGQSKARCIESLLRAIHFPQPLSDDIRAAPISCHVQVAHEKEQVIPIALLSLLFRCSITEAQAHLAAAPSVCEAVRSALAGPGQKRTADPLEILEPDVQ
Procedure, shortened: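 Resorufin fluorescence (525/590 nm), read each minute over 30 min, reports GCK activity coupled via G6PDH and diaphorase. Reaction: 10 nM GST-GCK, 10 nM FLAG-GKRP, 5 mM glucose, 0.4 mM ATP, 0.15 mM NADP+, 0.1 mM resazurin.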

[6] = qHTS assay for small molecule agonists of the antioxidant response element (ARE) signaling pathway measured by Nrf2-dependant transcriptional activity (AID 720636; active means well fitted curve in the direction sought with a large enough effect in the repeat runs; an effect the other way counts as inactive or inconclusive)
Procedure, shortened: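 Nrf2-dependent transcription read as ONE-Glo luciferase signal from ARE-luc HepG2 reporter cells after 16 hr compound treatment at 37 C, 5% CO2, in assay medium with 1% dialyzed FBS.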

[7] = qHTS assay for small molecule agonists of the antioxidant response element (ARE) signaling pathway measured by Nrf2-dependant transcriptional activity - cell viability counter screen (AID 720653; active means well fitted curve in the direction sought with a large enough effect in the repeat runs; an effect the other way counts as inactive or inconclusive; further: potency means the concentration at half of the fitted maximal effect); conditions: ARE-bla HepG2 viability, CellTiter-Glo ATP luminescence, 16 h; max response: hits give low values
Procedure, shortened: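 ARE-bla HepG2 cells treated with compounds for 16 h at 37C; this counter screen measures viability as intracellular ATP by CellTiter-Glo luminescence after 30 min at room temperature.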

COc1ccccc1N1CCN(CC(O)COc2cccc3ccccc23)CC1 (stereo unspecified)
Potency [1]: inactive | outcome [2]: inactive | outcome [3]: inactive | Potency [4]: inactive | Potency [5]: inactive

NC(=O)NO
Potency [1]: inactive | outcome [2]: inactive | outcome [3]: inactive | Potency [4]: inactive

CCN1CCCC1CNC(=O)c1cc(S(=O)(=O)CC)c(N)cc1OC (stereo unspecified)
Potency [1]: inactive | outcome [2]: inactive | outcome [3]: inactive | Potency [4]: inactive

N[C@@H](Cc1c[nH]c2ccc(O)cc12)C(=O)O
Potency [1]: inactive | outcome [2]: inactive | outcome [3]: inactive | Potency [4]: inactive | outcome [6]: inactive | max response [7]: -3.27% | Potency [5]: inactive

Clc1ccc2c(c1)C(N1CCNCC1)=Nc1ccccc1O2
Potency [1]: inactive | outcome [2]: inactive | outcome [3]: inactive | Potency [4]: inactive | Potency [5]: inactive

Fc1ccc([C@@H]2CCNC[C@H]2COc2ccc3c(c2)OCO3)cc1
Potency [1]: inactive | outcome [2]: inactive | outcome [3]: inactive | Potency [4]: inactive

Nc1nc2c(ncn2COC(CO)CO)c(=O)[nH]1
Potency [1]: inactive | outcome [2]: inactive | outcome [3]: inactive | Potency [4]: inactive | Potency [5]: inactive

CN(C)CCOC(c1ccccc1)c1ccccc1
Potency [1]: inactive | outcome [2]: inactive | outcome [3]: inactive | Potency [4]: inactive | outcome [6]: inactive | max response [7]: -12%

CC1COc2c(N3CCN(C)CC3)c(F)cc3c(=O)c(C(=O)O)cn1c23 (stereo unspecified)
Potency [1]: inactive | outcome [2]: inactive | outcome [3]: inactive | Potency [4]: inactive

O=C(c1ccc(OCCN2CCCCC2)cc1)c1c(-c2ccc(O)cc2)sc2cc(O)ccc12
Potency [1]: inactive | outcome [2]: inactive | outcome [3]: inactive | Potency [4]: inactive | outcome [6]: inactive | Potency [5]: inactive

COC(=O)Nc1nc2ccc(C(=O)c3cccs3)cc2[nH]1
Potency [1]: inactive | outcome [2]: inactive | outcome [3]: inactive | Potency [4]: inactive | Potency [5]: inactive

CN(Cc1cnc2nc(N)nc(N)c2n1)c1ccc(C(=O)N[C@@H](CCC(=O)O)C(=O)O)cc1
Potency [1]: inactive | outcome [2]: inactive | outcome [3]: inactive | Potency [4]: inactive | outcome [6]: inactive | Potency [7]: 44.7 nM (active)
